Assay results published in PubChem BioAssay (Tox21).
Results filed as inconclusive are left out. The source made the active and inactive calls. Unless noted, calls follow the shape of the dose curve; as a rule, active = well fitted curve in the direction sought with a large enough effect in the repeat runs; inconclusive = weak or mixed curves; inactive = no such curve, though single readings can be large; an effect the other way counts as inactive or inconclusive.

How the values were obtained:
[1] = qHTS assay to identify small molecule agonists of the hypoxia (HIF-1) signaling pathway - cell viability counter screen (AID 1224844; calls by dose curve; also: nearly all actives have a fitted effect of over 50% in size)
Summary of the method: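 Same wells as the HIF-1 reporter screen; ME-180 cells carrying HRE-bla, 17 hr treatment at 37C; CellTiter-Glo luminescence read after 30 min at room temperature.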

[2] = qHTS assay to identify small molecule agonists of H2AX (AID 1224845; active = well fitted activation curve with a large enough effect in the signal ratio in the repeat runs, not every such curve was filed as active; the % refers to the signal ratio)
Summary of the method: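 Wild-type CHO-K1 cells, plated overnight, exposed 3hr at 37C to 15 concentrations (0.76% DMSO final). Lysed, then HTRF anti-pH2AX (S139) cryptate and anti-H2AX-d2 antibodies, 24 hr room temperature; 665/620 nm emission read.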

[3] = qHTS assay to identify small molecule agonists of the hypoxia (HIF-1) signaling pathway (AID 1224846; active = well fitted activation curve with a large enough effect in the signal ratio in the repeat runs, not every such curve was filed as active; the % refers to the signal ratio)
Summary of the method: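 In ME-180 cells bearing an HRE-bla construct, 17 h treatment with DMSO-dissolved compounds at 37C was followed by CCF4-AM loading to quantify reporter induction.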

[4] = qHTS assay to identify small molecule agonists of H2AX - cell viability counter screen (AID 1224847; calls by dose curve; also: top concentration of the series differs between compounds; nearly all actives have a fitted effect of over 30% in size)
Summary of the method: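 CHO-K1 cells plated overnight at 37C, then exposed 3 h at 37C to compounds at 15 concentrations (0.76% DMSO final). Viability by CellTiter-Glo luminescence after 30 min at room temperature.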

[5] = qHTS assay to identify small molecule antagonists of the estrogen related receptor (ERR) signaling pathway from Tox21 library (AID 1224848); also: nearly all actives have a fitted effect of over 50% in size
Summary of the method: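 Compounds dissolved in DMSO are pin-transferred onto ERR reporter cells (2,000 per well) that have settled for 6 h at 37 C. Plates then incubate 18 h at 37 C before ONE-Glo luciferase reagent and a luminescence read 30 min later.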

[6] = qHTS RealTime-Glo MT Cell Viability Assay in HepG2 cells - 24 hour (AID 1224867); also: nearly all actives have a fitted effect of over 50% in size
Summary of the method: (§1)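 HepG2 suspension premixed with RealTime-Glo reagents is plated at 600 cells per well and left 5 h at 37 C/5% CO2. Compounds in DMSO then go in, and bioluminescence reflecting viable cell number is recorded over 40 h.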

[7] = qHTS RealTime-Glo MT Cell Viability Assay in HEK293 cells - 32 hour (AID 1224868); also: top concentration of the series differs between compounds; nearly all actives have a fitted effect of over 50% in size
Summary of the method: (§2)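 Reads taken at 0, 8, 16, 24, 32 and 40 h from the same wells. HEK293 cells (600/well) carried RealTime-Glo reagents from seeding, with compound added after a 5 h settle at 37 C.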

[8] = A CellTox Green Cytotoxicity Assay to monitor cytotoxicity in HEK293 cells - 0 hour (AID 1224869); also: nearly all actives have a fitted effect of over 50% in size
Summary of the method: (§3)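 Homogeneous no-lysis format: HEK293 cell suspension mixed with CellTox Green reagent, seeded, incubated 5 h at 37 C/5% CO2, then dosed by pintool with compound in DMSO.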

[9] = qHTS RealTime-Glo MT Cell Viability Assay in HepG2 cells - 40 hour (AID 1224870); also: nearly all actives have a fitted effect of over 50% in size
Summary of the method: (§4)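 HepG2 cells (600/well) mixed with RealTime-Glo MT reagent, settled 5 h at 37 C/5% CO2 before compound addition. Nonlytic NanoLuc luminescence from viable-cell prosubstrate reduction read repeatedly during 40 h treatment at 37 C.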

[10] = A CellTox Green Cytotoxicity Assay to monitor cytotoxicity in HEK293 cells - 40 hour (AID 1224871); also: nearly all actives have a fitted effect of over 45% in size
Summary of the method: as §3

[11] = qHTS RealTime-Glo MT Cell Viability Assay in HEK293 cells - 16 hour (AID 1224872)
Summary of the method: as §2

[12] = qHTS RealTime-Glo MT Cell Viability Assay in HepG2 cells - 8 hour (AID 1224873); also: nearly all actives have a fitted effect of over 55% in size
Summary of the method: as §4

[13] = qHTS RealTime-Glo MT Cell Viability Assay in HEK293 cells - 40 hour (AID 1224874); settings: RealTime-Glo luminescence; max response: stronger effect = lower value; also: nearly all actives have a fitted effect of over 50% in size
Summary of the method: (§5)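 Measured as luminescence from the same continuously cultured HEK293 wells at successive time points (0, 8, 16, 24, 32, 40 h) after compound addition. Reagent present from seeding; dosing at 5 h; incubation 37 C.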

[14] = A CellTox Green Cytotoxicity Assay to monitor cytotoxicity in HEK293 cells - 24 hour (AID 1224875); also: nearly all actives have a fitted effect of over 45% in size
Summary of the method: as §3

[15] = A CellTox Green Cytotoxicity Assay to monitor cytotoxicity in HepG2 cells - 16 hour (AID 1224876); also: nearly all actives have a fitted effect of over 45% in size
Summary of the method: (§6)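 Fluorescent DNA-binding dye, 600 HepG2 cells/well, 5 h preincubation then compound in DMSO; same plates read at 0–40 h, 37 C.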

[16] = qHTS RealTime-Glo MT Cell Viability Assay in HepG2 cells - 32 hour (AID 1224877); also: nearly all actives have a fitted effect of over 55% in size
Summary of the method: as §1

[17] = A CellTox Green Cytotoxicity Assay to monitor cytotoxicity in HepG2 cells - 24 hour (AID 1224878); also: nearly all actives have a fitted effect of over 45% in size
Summary of the method: as §6

[18] = A CellTox Green Cytotoxicity Assay to monitor cytotoxicity in HepG2 cells - 40 hour (AID 1224879); also: nearly all actives have a fitted effect of over 40% in size
Summary of the method: as §6

[19] = qHTS RealTime-Glo MT Cell Viability Assay in HEK293 cells - 0 hour (AID 1224880)
Summary of the method: as §5

[20] = qHTS assay to identify small molecule agonists of the estrogen related receptor (ERR) signaling pathway from Tox21 library (AID 1224849; calls by dose curve; also: nearly all actives have a fitted effect of over 15% in size); settings: ERR reporter cell line, ONE-Glo luciferase, 18 h; at 92.4 µM (top of the series) unless noted
Summary of the method: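 Reporter cells (ERR, NTP source) treated with Tox21 10K compounds 18 h, 37 C. Readout: ONE-Glo luminescence, 30 min RT.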
% is scaled to controls: 0 for no effect and ±100 for the full control effect.

NC1CCN(c2nc3c(cc2F)c(=O)c(C(=O)O)cn3-c2ccc(F)cc2F)C1 (stereo unspecified)
inactive: Potency [1] | Potency [2] | outcome [3] | Potency [4] | Potency [5] | Potency [6] | Potency [7] | Potency [8] | Potency [9] | Potency [10] | Potency [11] | Potency [12] | max response [13] -1.98% | Potency [14] | Potency [15] | Potency [16] | Potency [17] | Potency [18]

C=C(C)C(=O)OC(C)C
inactive: Potency [1] | Potency [2] | outcome [3] | Potency [4] | Potency [6] | Potency [7] | Potency [8] | Potency [9] | Potency [10] | Potency [11] | Potency [12] | max response [13] 6% | Potency [14] | Potency [15] | Potency [16] | Potency [17] | Potency [18] | Potency [19]

COc1ccc2[nH]c(S(=O)Cc3ncc(C)c(OC)c3C)nc2n1 (stereo unspecified)
inactive: Potency [1] | Potency [2] | outcome [3] | Potency [4] | activity change, positive = activation [20] -23.9% [at 42.5 µM] | Potency [6] | Potency [7] | Potency [8] | Potency [9] | Potency [10] | Potency [11] | Potency [12] | max response [13] -17.3% | Potency [14] | Potency [15] | Potency [16] | Potency [17] | Potency [18] | Potency [19]

O=C1c2cccc(O)c2C(=O)c2c(O)cc(CO)cc21
inactive: Potency [1] | Potency [2] | outcome [3] | Potency [4] | activity change, positive = activation [20] -22.2% | Potency [6] | Potency [8] | Potency [9] | Potency [10] | Potency [12] | max response [13] 29.8% | Potency [14] | Potency [15] | Potency [16] | Potency [17] | Potency [18] | Potency [19]

CC(=O)O[C@H]1C[C@@H]2CC[C@@H]3[C@H](CC[C@@]4(C)[C@H]3C[C@H]([N+]3(C)CCCCC3)[C@@H]4OC(C)=O)[C@@]2(C)C[C@@H]1N1CCCCC1
inactive: Potency [1] | Potency [2] | outcome [3] | Potency [4] | Potency [6] | Potency [7] | Potency [8] | Potency [9] | Potency [10] | Potency [11] | Potency [12] | max response [13] 3.64% | Potency [14] | Potency [15] | Potency [16] | Potency [17] | Potency [18] | Potency [19]

Nc1cnn([C@@H]2O[C@H](CO)[C@@H](O)[C@H]2O)c(=O)n1
inactive: Potency [1] | Potency [2] | outcome [3] | Potency [4] | Potency [6] | Potency [7] | Potency [8] | Potency [9] | Potency [10] | Potency [11] | Potency [12] | max response [13] -6.05% | Potency [14] | Potency [15] | Potency [16] | Potency [17] | Potency [18] | Potency [19]

N#CCc1cccc(C(F)(F)F)c1
inactive: Potency [1] | Potency [2] | outcome [3] | Potency [4] | Potency [6] | Potency [7] | Potency [8] | Potency [9] | Potency [10] | Potency [11] | Potency [12] | max response [13] 10.3% | Potency [14] | Potency [15] | Potency [16] | Potency [17] | Potency [18] | Potency [19]
